ADAM10 inh – inhibits human ADAM10 | recombinant ADAM10, EDANS/DABCYL FRET peptide cleavage, 3 h | inhibition, % at 7 µM | 370,000 compounds, 0.62% hits | AID 720582;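 active = inhibition above a per-campaign cutoff equal to the mean of compounds falling between control-based bounds plus 3 SD, cut at about 20% in these data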;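 also: 0% = DMSO wells while the 100% control is not disclosed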
KLK7 zymogen act – proKLK7 (human) activation, primary screen; P49862; purified proKLK7, EDANS-DABCYL substrate fluorescence; 100% is mature enzyme control, 0% vehicle; activation, % at 7 µM; 370,000 compounds, 0.9% hits; AID 652039;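 active = activation above the mean of all tested compounds plus 3 SD, computed per campaign excluding outliers beyond control limits, cut at about 13% in these data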
Target sequence (P49862 whole entry, looked up): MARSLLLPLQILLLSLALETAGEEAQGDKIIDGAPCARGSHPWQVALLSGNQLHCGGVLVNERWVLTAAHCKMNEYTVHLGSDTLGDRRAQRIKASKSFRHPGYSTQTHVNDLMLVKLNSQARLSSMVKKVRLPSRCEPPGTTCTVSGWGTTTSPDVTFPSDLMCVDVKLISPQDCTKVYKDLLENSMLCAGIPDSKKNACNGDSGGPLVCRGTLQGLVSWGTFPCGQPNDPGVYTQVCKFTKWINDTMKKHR
PLCg1 inh – PLC-gamma1 (human) inhibition, primary screen. 370,000 compounds, 0.84% hits. purified PLC-gamma1, fluorogenic substrate, fluorescence. P19174. inhibition, % at 12.2 µM; in the data active = inhibition above about 9.5%
PLCb3 inh – PLC-beta3 (human) inhibition, primary screen; Q01970; Purified PLC-beta3, fluorogenic substrate, fluorescence; inhibition, % at 12.2 µM; 370,000 compounds, 0.18% hits; in the data active = inhibition above about 11%;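 also: 0% = median of compound wells on plate and 100% = full blocker control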
ADAM17 inh – inhibitors of human ADAM17; recombinant ADAM17, EDANS/DABCYL FRET peptide cleavage; P78536; inhibition, % at 6.95 µM; 370,000 compounds, 0.83% hits; AID 720648;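 active = inhibition above the mean of compounds lying between control limits plus 3 SD, set per campaign, cut at about 8.5% in these data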;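 also: 0% = DMSO-only wells as the low control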
KLK7 act conf – confirmation of human kallikrein-7 zymogen activators. shares compounds with KLK7 zymogen act. purified proKLK7, EDANS-DABCYL substrate fluorescence; scaled: vehicle 0, mature enzyme 100. activation, % at 7 µM. 3,200 compounds, 68% hits. AID 686949;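 active = activation, as change over the incubation, above the mean of all tested compounds plus 3 SD, cut at about 13% in these data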
EDANS interfere – optically interferes with EDANS-DABCYL signal, flagging KLK7 hits. EDANS-DABCYL substrate fluorescence interference, no enzyme, 4 h; solvent 0%, active enzyme control 100%. shares compounds with KLK7 zymogen act. 3,200 compounds, 80% hits. activation, % at 7 µM. AID 686952;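 active = activation above the all-compound mean plus 3 SD, ignoring values outside control-based bounds, cut at about 4.8% in these data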;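 also: value is the 4 h activation minus the activation read at time zero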
The depositor's hits bear a star; i = inactive; · = no result shown. Hits are enriched below; roughly 2.9% of the tested compounds scored in any of these assays.

SMILES | ADAM10 inh | KLK7 zymogen act | PLCg1 inh | PLCb3 inh | ADAM17 inh | KLK7 act conf | EDANS interfere
O=C1N2Cc3ccccc3C2CS(=O)(=O)N1Cc1ccccc1 (stereo not drawn) | 3 | -1 | 0 | -1 | 2 | · | ·
COC(=O)C1=C(C)N(C)C(C)=C(C(=O)OC)C1c1ccc(C(=O)OC)cc1 | 5 | 0 | -3 | -4 | -2 | · | ·
COCCn1c(SC(C)C(=O)NCC2CCCO2)nc2scc(-c3ccc(F)cc3)c2c1=O (stereo not drawn) | -2 | -1 | -4 | -4 | 1 | · | ·
Cn1c(/C(C#N)=C/Nc2ccccn2)nc2ccccc21 | -112 | 55* | -352 | i | -39 | 183* | 183*
CCCCN1CC(=O)N2[C@H](C[C@@]3(C)c4ccccc4N(S(=O)(=O)c4ccccc4)[C@@H]23)C1=O | -3 | 1 | -3 | 2 | -4 | · | ·
COC(=O)[C@]12C[C@H](CC(=O)N3CCSCC3)C(=O)N(Cc3ccco3)C1=C[C@H](C(C)C)O[C@@H]2C1CC1 | 6 | 0 | 0 | 2 | 4 | · | ·
C=CCOc1ccc(/C=N/NC(=O)c2c(C)nc3ccc(Cl)cn23)cc1 | 2 | 23* | -5 | -10 | 2 | 348* | 333*
CCCCn1nnnc1C(c1cc2ccccc2o1)N1CCN(c2ccccc2F)CC1 (stereo not drawn) | -7 | 0 | 2 | 1 | -1 | · | ·
Cc1cccn2c(=O)c3cc(C(=O)NC4CCCC4)c(=N)n(CCCN4CCOCC4)c3nc12 | i | 35* | -310 | -479 | i | 9 | 12*
Cc1ccccc1-c1c(C)oc2cc(O)ccc2c1=O | i | 58* | i | i | i | 71* | 74*
CCc1c(C)c2ccc(O)c(CN(C)C)c2oc1=O | i | 56* | i | i | i | 65* | 65*
CN(Cc1ccccc1)c1nc(N)c([N+](=O)[O-])c(NCc2ccccc2)n1 | -1 | 0 | 1 | -2 | -3 | · | ·
O=C(c1cc2c(s1)-c1ccccc1S(=O)(=O)C2)N1CCCC1 | -12 | 1 | -25 | -45 | -2 | · | ·
O=C(Nc1cccc(C(=O)O)c1)/C(=C/c1cccc([N+](=O)[O-])c1)NC(=O)c1cccc(Br)c1 | -5 | -1 | 2 | -4 | -3 | · | ·
O=C(C1CCN(c2nc(-c3ccc(Br)cc3)cs2)CC1)N1CCNCC1 | 14 | · | 4 | 0 | 4 | · | ·
COC(=O)[C@H](Cc1ccccc1)N(Cc1cn(Cc2ccccc2)nn1)S(=O)(=O)c1ccccc1Br | 11 | 0 | 6 | 5 | 6 | · | ·
CC(=O)NN1C(=O)c2ccccc2NC1c1ccccc1F (stereo not drawn) | i | 29* | -374 | i | -329 | 19* | 18*
COc1ccc(-c2cc(C(=O)Nc3ccc(C(N)=O)cc3)c3ccccc3n2)cc1OC | -189 | 18* | -213 | -284 | -67 | -34 | -29
COc1ccccc1-c1cc(NC=O)c2ncc(-c3cccc(C(F)(F)F)c3)n2c1 | -16 | 0 | -6 | -9 | -5 | · | ·
O=C(COC(=O)c1cc(Cl)ccc1O)Nc1cc(C(F)(F)F)ccc1N1CCOCC1 | -54 | 16* | -9 | -10 | -11 | 23* | 22*
CN1c2ccccc2Oc2nnc(N3CCN(Cc4ccccc4)CC3)cc21 | i | 5 | i | i | -455 | · | ·
COc1ccc(Cn2cc(COC(=O)Nc3ccc(F)cc3)nn2)cc1 | 3 | 0 | 0 | 1 | -1 | · | ·
Cc1c(Cc2ccccc2)c(=O)oc2cc(O)cc(O)c12 | i | 55* | i | i | -489 | 64* | 76*
CN1/C(=N\O)c2cccc3cccc1c23 | -230 | 21* | -334 | -337 | -82 | 40* | 51*
CCOC(=O)c1cc2c(=O)n3ccccc3nc2n(Cc2ccco2)c1=NC(=O)c1cccc(OC)c1 | i | 29* | i | i | i | 42* | 53*
